# Test results as given in publication PMC5540273 (PLoS ONE, 2017).
# Key:
# Settings in all cases: concentration: 1 μM, replicates: in singlicate; n = 1
# IRAK1 = system: IRAK1
# IRAK3 = system: IRAK3
# IRAK4 = system: IRAK4
# ITK = system: ITK
# [1] = system: JAK1(JH1domain-catalytic)
# [2] = system: JAK1(JH2domain-pseudokinase)
# [3] = system: JAK2(JH1domain-catalytic)
# [4] = system: JAK3(JH1domain-catalytic)
# JNK1 = system: T1, JNK1
# T1 construct: gene MAPK8
# JNK2 = system: T2, JNK2
# T2 construct: gene MAPK9
# 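Note: KINOMEscan kinase panel screen.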
Compound,%Inh (IRAK1),%Inh (IRAK3),%Inh (IRAK4),%Inh (ITK),%Inh [1],%Inh [2],%Inh [3],%Inh [4],%Inh (JNK1),%Inh (JNK2)
CCn1c(-c2ccccc2)nc2cnccc21 [SB-733416],45%,4%,38%,1%,0%,0%,30%,0%,21%,3%
CC(C)c1ccc(O)cc1Nc1ccnc2ccc(C(F)(F)F)cc12 [GW482059],0%,19%,0%,0%,1%,0%,35%,0%,3%,0%
COC(=O)c1cccc(NC(=O)NC2CCN(c3ccnc(Nc4ccc(F)cc4)n3)C2)c1 (centres unmarked) [GSK1379725],0%,0%,14%,8%,4%,0%,0%,0%,17%,28%
O=C(Nc1n[nH]c2nc(-c3cccs3)c(Br)cc12)C1CCCC1 [SB-743341],0%,0%,0%,10%,0%,0%,0%,0%,69%,44%
CC(=O)c1c(C)c2cnc(Nc3ccn(C)n3)nc2n(C2CCCC2)c1=O,11%,0%,11%,0%,0%,0%,0%,9%,8%,18%
COC(=O)C(Cc1ccccc1)NC(=O)NC1CCN(c2ccnc(Nc3ccc(F)cc3)n2)C1 (centres unmarked) [GSK1379714],33%,0%,3%,4%,16%,0%,59%,0%,17%,1%
O=C(Nc1n[nH]c2nc(-c3cccs3)c(Br)cc12)C1CC1 [SB-735297],0%,0%,0%,0%,13%,21%,20%,0%,40%,15%
NS(=O)(=O)c1cccc(N/C=C2\C(=O)Nc3ccc(S(=O)(=O)Cc4c(Cl)cccc4Cl)cc32)c1 [GSK398099],32%,5%,19%,12%,11%,0%,3%,0%,5%,21%
